The record followed here is PubChem BioAssay (EPA / NIEHS).

Activity calls are given as the source filed them. Rule for the calls: active = hit-call score of the fitted dose curve at least 0.9, where 1 is the maximum; inactive = score below 0.9.

Assay [1] is described as follows: ATG_CRE_CIS: Attagene CIS-FACTORIAL HepG2 Assay for human cAMP Responsive Element (CRE) binding protein 3 (AID 2282926). The following applies: HepG2 CRE cis-reporter, Attagene multiplexed mRNA; actives raise or lower the signal. The procedure, abridged: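 Induced reporter mRNA from a CRE cis element, measured in HepG2 among many multiplexed units at 24 h. Detection used RT-PCR plus capillary electrophoresis of fluorescent fragments; DMSO served as negative control.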

Assay [2] deals with CCAAT/enhancer-binding protein beta (Homo sapiens) (UniProt P17676). Briefly: ATG_C_EBP_CIS: Attagene CIS-FACTORIAL HepG2 Assay for human CCAAT/Enhancer Binding Protein (C/EBP) beta (AID 2282927). The following applies: HepG2 Attagene cis-factorial transcription factor reporter; actives raise or lower the signal. In short, it runs like this: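 HepG2 transiently transfected with multiplexed reporter units under cis-regulatory promoters reporting endogenous C/EBPb activity. After 24 h exposure, reporter mRNA assayed by RT-PCR, fluorescent labelling, HpaI digestion and capillary electrophoresis; bidirectional fitting versus DMSO.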
Sequence of CCAAT/enhancer-binding protein beta (Homo sapiens) (P17676 whole entry, looked up): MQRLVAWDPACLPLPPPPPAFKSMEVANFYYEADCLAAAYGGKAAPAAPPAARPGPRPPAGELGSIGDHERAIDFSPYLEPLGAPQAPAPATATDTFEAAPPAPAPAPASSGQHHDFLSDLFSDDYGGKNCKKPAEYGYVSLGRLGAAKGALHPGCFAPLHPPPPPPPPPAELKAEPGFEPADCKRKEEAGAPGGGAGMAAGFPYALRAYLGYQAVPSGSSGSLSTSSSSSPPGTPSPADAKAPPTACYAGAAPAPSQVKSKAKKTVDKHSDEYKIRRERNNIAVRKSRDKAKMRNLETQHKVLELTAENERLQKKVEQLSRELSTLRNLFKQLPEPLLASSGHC

Assay [3] can be described thus: ATG_CMV_CIS: Attagene CIS-FACTORIAL HepG2 Assay for human CMV (Internal Marker) (AID 2282928).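 Note: endpoint acts as a background internal control marker rather than a target.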 The settings on record: HepG2 CMV promoter reporter, transcription factor profiling; actives raise or lower the signal. In short, it runs like this:
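Fluorescence intensity of RT-PCR-derived reporter fragments, resolved by capillary electrophoresis, gives the signal. HepG2 liver cells bearing transfected cis-element reporters were treated 24 h; activity in either direction was fit relative to DMSO-treated controls.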

The nature of assay [4]: ATG_DR4_LXR_CIS: Attagene CIS-FACTORIAL HepG2 Assay for human Liver X Receptor (LXR), DR4 submotif (AID 2282929). The following applies: HepG2 Attagene DR4 cis-reporter, mRNA transcription; actives raise or lower the signal. In short, it runs like this:
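Fluorescence intensity of labelled reporter cDNA fragments, separated by capillary electrophoresis, gives the signal. HepG2 cells bearing cis-regulated reporter constructs were treated 24 h; activity fitted bidirectionally relative to DMSO negative control.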

Assay [5] addresses Aryl hydrocarbon receptor (Homo sapiens) (UniProt P35869). The assay can be described thus: ATG_Ahr_CIS: Attagene CIS-FACTORIAL HepG2 Assay for human Aryl Hydrocarbon Receptor (Ahr) (AID 2282930). The following applies: HepG2 AhR cis-factorial reporter transcription; actives raise or lower the signal. The procedure, abridged:
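HepG2 cells transiently transfected with cis-element-driven multiplexed reporter units; endogenous AhR activity read as reporter mRNA 24 h after dosing, via RT-PCR, 6-FAM labelling, HpaI digestion and capillary electrophoresis. Bidirectional fit relative to DMSO.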

Assay [6] is described as follows: ATG_AP_1_CIS: Attagene CIS-FACTORIAL HepG2 Assay for human Activator Protein 1 (AP-1) (AID 2282931). The following applies: HepG2 Attagene cis-factorial AP-1 reporter mRNA; actives raise or lower the signal. The procedure, abridged: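 Multiplexed HepG2 reporter assay, 24 h dosing. mRNA induction detected by RT-PCR plus capillary electrophoresis. Activity fitted in both directions against DMSO.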

Assay [7] is described as follows: ATG_AP_2_CIS: Attagene CIS-FACTORIAL HepG2 Assay for human Activator Protein 2 (AP-2) (AID 2282932). The settings on record: HepG2 AP-2 cis-reporter, Attagene transcription factor profiling; actives raise or lower the signal. In short, it runs like this:
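Read-out: fluorescent reporter mRNA via RT-PCR and capillary electrophoresis, 24 h post-dose in transiently transfected HepG2. Endogenous factors drive cis-promoter reporters; gain or loss of signal fitted bidirectionally against DMSO.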

Assay [8] can be described thus: ATG_BRE_CIS: Attagene CIS-FACTORIAL HepG2 Assay for human Bone Morphogenetic Protein (BMP) Response Element (BRE) (AID 2282933). The settings on record: HepG2 BMP response element reporter, Attagene transcription factor profiling; actives raise or lower the signal. The procedure, abridged: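 A HepG2 multiplex reporter system measured inducible reporter mRNA 24 h post-dosing. Detection: RT-PCR, 6-FAM primer extension, HpaI digestion, capillary electrophoresis. Activity fitted bidirectionally relative to DMSO.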

The target in assay [9] is Transcription factor E2F1 (Homo sapiens) (UniProt Q01094). Briefly: ATG_E2F_CIS: Attagene CIS-FACTORIAL HepG2 Assay for human E2F Transcription Factor 1 (AID 2282935). The following applies: HepG2 Attagene cis-reporter, E2F reporter RNA transcripts; actives raise or lower the signal. In short, it runs like this: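 Transient MRTU transfection of HepG2; 24 h compound exposure; RNA → oligo(dT) RT → PCR → FAM label → HpaI cut → CE fluorescence. Gain/loss of signal fit against DMSO.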
Sequence of Transcription factor E2F1 (Homo sapiens) (Q01094 whole entry, looked up): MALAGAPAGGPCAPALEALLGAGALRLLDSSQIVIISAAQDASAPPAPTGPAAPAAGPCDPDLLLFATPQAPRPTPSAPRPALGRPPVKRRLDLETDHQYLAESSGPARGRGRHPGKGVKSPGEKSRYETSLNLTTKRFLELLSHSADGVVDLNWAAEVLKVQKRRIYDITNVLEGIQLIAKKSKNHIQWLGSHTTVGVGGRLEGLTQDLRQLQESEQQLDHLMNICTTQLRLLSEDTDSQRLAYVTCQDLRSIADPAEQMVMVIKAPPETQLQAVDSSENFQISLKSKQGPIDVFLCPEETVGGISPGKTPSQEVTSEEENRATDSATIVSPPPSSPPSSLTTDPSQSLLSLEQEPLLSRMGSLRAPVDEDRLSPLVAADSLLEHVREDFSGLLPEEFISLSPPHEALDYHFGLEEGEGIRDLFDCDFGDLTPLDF

Assay [10] deals with Retinoic acid receptor alpha (Homo sapiens) (UniProt P10276). Briefly: ATG_DR5_RAR_CIS: Attagene CIS-FACTORIAL HepG2 Assay for human Retinoic Acid Receptor Alpha (RARE), DR5 submotif (AID 2282934). The following applies: HepG2 Attagene cis-factorial RARE DR5 reporter, mRNA; actives raise or lower the signal. In short, it runs like this: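 HepG2 cells transiently transfected with multiplexed reporter units; DR5 cis-element drives reporter through endogenous transcription factors. After 24 h dosing, reporter mRNA quantified by RT-PCR, fluorescent labeling, HpaI digestion and capillary electrophoresis; bidirectional fitting versus DMSO.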
Sequence of Retinoic acid receptor alpha (Homo sapiens) (P10276 whole entry, looked up): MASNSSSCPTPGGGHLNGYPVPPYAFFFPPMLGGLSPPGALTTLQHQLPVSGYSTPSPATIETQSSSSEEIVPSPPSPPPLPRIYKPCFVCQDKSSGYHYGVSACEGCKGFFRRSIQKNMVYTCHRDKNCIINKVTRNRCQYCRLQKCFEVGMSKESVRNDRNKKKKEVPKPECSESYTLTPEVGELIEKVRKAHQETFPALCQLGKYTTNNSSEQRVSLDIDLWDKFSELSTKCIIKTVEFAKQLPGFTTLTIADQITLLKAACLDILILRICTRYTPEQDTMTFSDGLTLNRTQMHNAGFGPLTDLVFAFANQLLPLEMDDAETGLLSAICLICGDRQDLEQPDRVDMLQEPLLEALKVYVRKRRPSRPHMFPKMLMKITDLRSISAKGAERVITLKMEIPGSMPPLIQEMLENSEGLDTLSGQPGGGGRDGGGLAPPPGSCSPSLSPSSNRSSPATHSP

Sequence of Aryl hydrocarbon receptor (Homo sapiens) (P35869 whole entry, looked up): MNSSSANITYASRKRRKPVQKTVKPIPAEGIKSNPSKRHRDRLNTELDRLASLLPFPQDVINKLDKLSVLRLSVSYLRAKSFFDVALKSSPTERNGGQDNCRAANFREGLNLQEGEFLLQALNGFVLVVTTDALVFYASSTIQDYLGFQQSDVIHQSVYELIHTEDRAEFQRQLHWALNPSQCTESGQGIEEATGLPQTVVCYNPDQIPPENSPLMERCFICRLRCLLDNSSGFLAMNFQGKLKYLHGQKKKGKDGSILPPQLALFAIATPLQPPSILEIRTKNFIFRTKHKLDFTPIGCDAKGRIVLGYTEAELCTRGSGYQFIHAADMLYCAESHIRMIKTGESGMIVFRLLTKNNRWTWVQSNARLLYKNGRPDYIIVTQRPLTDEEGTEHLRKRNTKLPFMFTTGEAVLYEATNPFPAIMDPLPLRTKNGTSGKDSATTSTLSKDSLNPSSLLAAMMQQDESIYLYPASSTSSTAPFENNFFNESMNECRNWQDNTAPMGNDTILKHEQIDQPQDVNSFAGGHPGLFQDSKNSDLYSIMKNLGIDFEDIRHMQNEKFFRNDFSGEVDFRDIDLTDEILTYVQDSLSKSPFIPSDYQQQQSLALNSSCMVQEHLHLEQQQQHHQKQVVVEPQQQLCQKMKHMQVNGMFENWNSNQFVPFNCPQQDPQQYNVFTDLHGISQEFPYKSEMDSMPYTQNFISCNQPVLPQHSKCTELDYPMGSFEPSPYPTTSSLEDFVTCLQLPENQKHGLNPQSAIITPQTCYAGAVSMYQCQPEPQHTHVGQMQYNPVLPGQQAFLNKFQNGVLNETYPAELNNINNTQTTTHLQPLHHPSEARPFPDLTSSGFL

With `CC(C)(Oc1ccc(CCNC(=O)c2ccc(Cl)cc2)cc1)C(=O)O`, the outcome in assay [1], in assay [2], in [3], in [4], in assay [5] and in assay [6] was inactive. Also, the call in assay [7], in assay [8] and in assay [9] was inactive.
On to `CC(=O)O[C@]1(C(C)=O)CC[C@H]2[C@@H]3C[C@H](C)C4=CC(=O)CC[C@]4(C)[C@H]3CC[C@@]21C`, for which the result in assay [1], in [2], in assay [3], in assay [4], in [5] and in assay [6] was inactive. Moreover, the result in [7], in assay [8] and in assay [9] was inactive.
For the compound `CCCCCCCCCCCCN(CCCCCCCCCCCC)CCCCCCCCCCCC`, the compound was called inactive in assay [1], in assay [2], in assay [3], in [4], in assay [5] and in [6]. In addition, the compound was called inactive in assay [7], in assay [10] and in assay [9].
Consider `O=C(Nc1ccccc1)c1cc([N+](=O)[O-])ccc1Cl`, for which the concentration at half-maximal activity (AC50) is 5.81 µM (active) in [1], 100 µM (active) in [4], 18.4 µM (active) in [5] and 100 µM (active) in [6]. For the same compound, the result in [2], in [3], in assay [7] and in assay [9] was inactive.
For the compound `CN(C)CCOCCN(C)C`, the result in [1], in [2], in assay [3], in assay [4], in assay [5] and in assay [6] was inactive. For the same compound, the call in [7], in [8] and in assay [9] was inactive.
As for `CC(=O)Nc1ccc(CC(=O)O)cc1`, the call in [1], in assay [2], in assay [3], in [4], in assay [5] and in [6] was inactive. Further, the call in [8] and in [9] was inactive.
`COC(=O)OC`: the compound was classed as inactive in assay [1], in assay [2], in [3], in [4], in assay [5] and in assay [6]. Moreover, the compound was called inactive in assay [7] and in assay [9].
Take `OC1OC[C@@H](O)[C@H](O)[C@H]1O` (some centres not stated): the call in assay [1], in assay [2], in assay [3], in assay [4], in [5] and in assay [6] was inactive. The compound was called inactive in assay [8] and in assay [9].
Consider `O=C(O)c1cn(C2CC2)c2cc(N3CCNCC3)c(F)cc2c1=O`, for which the compound was classed as inactive in assay [1], in assay [2], in assay [3], in [4], in assay [5] and in [6]. Moreover, the result in assay [7] and in assay [9] was inactive.
As for `O=C(O)COCCN1CCN(C(c2ccccc2)c2ccc(Cl)cc2)CC1` (configuration not stated), the result in assay [1], in assay [2], in [3], in assay [4], in assay [5] and in [6] was inactive. Further, the compound was classed as inactive in assay [8] and in [9].
Regarding `O=C1NC(=O)c2ccccc21`, the outcome in [1], in assay [2], in assay [3], in assay [4], in assay [5] and in assay [6] was inactive. Also, the compound was called inactive in [7] and in assay [9].
Consider `C=CC[N+](C)(C)CC=C`, for which the outcome in assay [1], in [2], in assay [3], in assay [4], in assay [5] and in [6] was inactive. The outcome in assay [8], in assay [10] and in [9] was inactive.
Turning to `NC(N)=NC(=O)c1nc(Cl)c(N)nc1N`, the outcome in [1], in assay [2], in assay [3], in [5], in assay [6] and in assay [8] was inactive. Moreover, in assay [9], the call was inactive. Also, in assay [4], the AC50 was 149 µM (active).
As for `O=C(O)CCSCCC(=O)O`, the call in assay [1], in assay [2], in assay [3], in [4], in [5] and in assay [6] was inactive. The result in assay [8] and in [9] was inactive.
On to `COCCCOc1ccnc(CS(=O)c2nc3ccccc3[nH]2)c1C` (configuration not stated), for which the compound was classed as inactive in assay [1], in [2], in assay [3], in assay [4], in [6] and in [8]. The compound was classed as inactive in [10] and in assay [9]. For the same compound, the concentration at half-maximal activity (AC50) in assay [5] is 14.7 µM (active).
With `Nc1ccc(F)c([N+](=O)[O-])c1`, the outcome in assay [1], in [2], in assay [3], in assay [4], in assay [5] and in assay [6] was inactive. Besides, the outcome in assay [8] and in [9] was inactive.
On to `OCc1cccnc1`, for which the compound was called inactive in assay [1], in [2], in assay [3], in assay [4], in assay [5] and in assay [6]. Moreover, the compound was called inactive in assay [8] and in assay [9].
Regarding `CCCCCCCCCCCCCC(=O)O`, the compound was classed as inactive in assay [1], in assay [2], in [3], in assay [4], in assay [5] and in [6]. In addition, the compound was called inactive in assay [7] and in assay [9].
In the case of `O=C(O)c1snc(Cl)c1Cl`, the AC50 in assay [1] was 155 µM (active); in assay [4], 100 µM (active); in [5], 14.5 µM (active); in assay [6], 100 µM (active). Further, the result in [2], in [3], in assay [8] and in [9] was inactive.
As to `O=C(O)c1cccc(C(F)(F)F)c1`, the outcome in [1], in assay [2], in assay [3], in [4], in assay [5] and in assay [6] was inactive. In addition, the call in [7] and in [9] was inactive.
With `NCCCCCCN`, the compound was classed as inactive in assay [1], in [2], in assay [3], in [4], in assay [5] and in [6]. Also, the compound was classed as inactive in assay [8], in assay [10] and in assay [9].
With `CC(C)C(C)(C)C(C)(C)C(C)(C)S`, the outcome in assay [1], in assay [2], in assay [3], in assay [4], in assay [5] and in [6] was inactive. The call in assay [7] and in assay [9] was inactive.
In the case of `Cc1ccc(C=O)s1`, the compound was classed as inactive in assay [1], in assay [2], in assay [3], in assay [4], in [5] and in [6]. Besides, the compound was called inactive in [8], in [10] and in assay [9].
Turning to `N#Cc1ccccc1`, the compound was called inactive in assay [1], in [2], in assay [3], in assay [4], in assay [5] and in assay [6]. Moreover, the call in assay [8] and in [9] was inactive.
With `CC[Si](OC(C)=O)(OC(C)=O)OC(C)=O`, the call in [1], in [2], in assay [3], in assay [4], in [5] and in assay [6] was inactive. For the same compound, the result in assay [7] and in assay [9] was inactive.
`CN(C)C(=N)N=C(N)N`: the call in assay [1], in assay [2], in assay [3], in assay [4], in assay [5] and in assay [6] was inactive. Further, the compound was classed as inactive in [8], in assay [10] and in assay [9].
With `COCCOCCOCCOCCOCCO`, the call in [1], in [2], in assay [3], in assay [4], in assay [5] and in assay [6] was inactive. The result in assay [7] and in [9] was inactive.
On to `Cc1ccc(S)cc1`, for which the result in [1], in assay [2], in assay [5] and in assay [9] was inactive. Also, the half-maximal activity concentration (AC50) in assay [3] was 34.4 µM (active); in assay [4], 59.7 µM (active); in assay [6], 119 µM (active); in [8] it was 100 µM (active).
Take `CCCC(=O)OCCC(C)CCC=C(C)C` (configuration not stated): the result in assay [1], in assay [2], in assay [3], in assay [4], in [5] and in [6] was inactive. In addition, the compound was called inactive in assay [8], in assay [10] and in assay [9].
